{"source": "PubChem BioAssay (NCI)", "test": "NCI Yeast Anticancer Drug Screen. Data for the rad50EPP+ strain (AID 151);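 further: 0% = growth of vehicle-treated control cultures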", "conditions": "S. cerevisiae rad50 mutant strain, active compounds read high", "protocol": "Growth inhibition of yeast strains with defined genetic alterations is measured as a screen for potential anti-cancer activity. Selected strains with alterations in DNA damage repair or cell cycle control were exposed to compounds and growth inhibition was measured relative to vehicle treated controls. The strain used in this assay is rad50EPP+", "note": "About 79,000 compounds went through this panel and 15% of them were active in at least one assay; those are over-represented in the sample as a whole. A number with no mark means an inactive call. Active and inactive are the calls of the source. No stated cut-off is given here; in the data, active means growth inhibition above about 70%; inactive means the rest.", "data": [{"smiles": "CSc1s[s+]c(SC)c1-c1ccccc1", "values": [{"measurement": "growth inhibition", "setting": "at 1.2 µM", "value": 14, "unit": "%"}, {"measurement": "growth inhibition", "setting": "at 3.7 µM", "value": 10, "unit": "%"}, {"measurement": "growth inhibition", "setting": "at 11.0 µM", "value": 61, "unit": "%"}, {"measurement": "growth inhibition", "setting": "at 33.0 µM", "value": "93% (active)"}, {"measurement": "growth inhibition", "setting": "at 100.0 µM", "value": "89% (active)"}]}, {"smiles": "CCOC(=O)CNC(=O)c1[nH]cnc1/N=N/N(C)C", "values": [{"measurement": "growth inhibition", "setting": "at 1.2 µM", "value": -23, "unit": "%"}, {"measurement": "growth inhibition", "setting": "at 3.7 µM", "value": -21, "unit": "%"}, {"measurement": "growth inhibition", "setting": "at 11.0 µM", "value": -21, "unit": "%"}, {"measurement": "growth inhibition", "setting": "at 33.0 µM", "value": -30, "unit": "%"}, {"measurement": "growth inhibition", "setting": "at 100.0 µM", "value": -13, "unit": "%"}]}, {"smiles": "Cc1cc(O)c2c(c1O)C(=O)C13C(=C2O)C(=O)C2C(O)C1C1C(O)C3C(=O)C3=C(O)c4c(O)cc(C)c(O)c4C(=O)C321", "note": "(stereo not given)", "values": [{"measurement": "growth inhibition", "setting": "at 1.2 µM", "value": 4, "unit": "%"}, {"measurement": "growth inhibition", "setting": "at 3.7 µM", "value": 3, "unit": "%"}, {"measurement": "growth inhibition", "setting": "at 11.0 µM", "value": -4, "unit": "%"}, {"measurement": "growth inhibition", "setting": "at 33.0 µM", "value": 1, "unit": "%"}, {"measurement": "growth inhibition", "setting": "at 100.0 µM", "value": -38, "unit": "%"}]}, {"smiles": "COc1cc(CNc2ccc(C(C)C)cc2)cc(OC)c1OC", "values": [{"measurement": "growth inhibition", "setting": "at 1.2 µM", "value": -4, "unit": "%"}, {"measurement": "growth inhibition", "setting": "at 3.7 µM", "value": -6, "unit": "%"}, {"measurement": "growth inhibition", "setting": "at 11.0 µM", "value": 5, "unit": "%"}, {"measurement": "growth inhibition", "setting": "at 33.0 µM", "value": 26, "unit": "%"}, {"measurement": "growth inhibition", "setting": "at 100.0 µM", "value": 28, "unit": "%"}]}, {"smiles": "O=C1CC(=O)N(C2CCCCC2)C(=O)N1c1ccccc1S(=O)(=O)Oc1ccccc1", "values": [{"measurement": "growth inhibition", "setting": "at 1.2 µM", "value": -22, "unit": "%"}, {"measurement": "growth inhibition", "setting": "at 3.7 µM", "value": -19, "unit": "%"}, {"measurement": "growth inhibition", "setting": "at 11.0 µM", "value": -16, "unit": "%"}, {"measurement": "growth inhibition", "setting": "at 33.0 µM", "value": 2, "unit": "%"}, {"measurement": "growth inhibition", "setting": "at 100.0 µM", "value": -49, "unit": "%"}]}, {"smiles": "O=C1c2ccccc2CCC1(Br)Br", "values": [{"measurement": "growth inhibition", "setting": "at 1.2 µM", "value": 55, "unit": "%"}, {"measurement": "growth inhibition", "setting": "at 3.7 µM", "value": "82% (active)"}, {"measurement": "growth inhibition", "setting": "at 11.0 µM", "value": "97% (active)"}, {"measurement": "growth inhibition", "setting": "at 33.0 µM", "value": "99% (active)"}, {"measurement": "growth inhibition", "setting": "at 100.0 µM", "value": "99% (active)"}]}, {"smiles": "O=S1(=O)c2ccccc2N=C(c2ccccc2Cl)CC1c1ccc(F)cc1", "note": "(stereo not given)", "values": [{"measurement": "growth inhibition", "setting": "at 1.2 µM", "value": -23, "unit": "%"}, {"measurement": "growth inhibition", "setting": "at 3.7 µM", "value": -22, "unit": "%"}, {"measurement": "growth inhibition", "setting": "at 11.0 µM", "value": 0, "unit": "%"}, {"measurement": "growth inhibition", "setting": "at 33.0 µM", "value": 15, "unit": "%"}, {"measurement": "growth inhibition", "setting": "at 100.0 µM", "value": 24, "unit": "%"}]}, {"smiles": "O=C(/C=C/c1cccc(Br)c1)c1ccc(Cl)cc1", "values": [{"measurement": "growth inhibition", "setting": "at 1.2 µM", "value": -62, "unit": "%"}, {"measurement": "growth inhibition", "setting": "at 3.7 µM", "value": -22, "unit": "%"}, {"measurement": "growth inhibition", "setting": "at 11.0 µM", "value": -25, "unit": "%"}, {"measurement": "growth inhibition", "setting": "at 33.0 µM", "value": -13, "unit": "%"}, {"measurement": "growth inhibition", "setting": "at 100.0 µM", "value": 2, "unit": "%"}]}]}
